In the library only some 6.3% were active in any assay of this set; here they are far more common.
Spn DPM-DC inh: S. pneumoniae DPM-DC inhibitors, primary screen, biochemical, PK/LDH-coupled NADH fluorescence. purified DPM-DC. calls only at 10 µM. actives 0.49% (n = 65,000);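 active means the 320 compounds with the highest percent inhibition in the single-dose primary screen, excluding strongly autofluorescent ones, cut at about 32% in these data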;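 further: kinetic rate of NADH fluorescence loss reporting ADP formed by the decarboxylase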
Spn MK inh: S. pneumoniae MK inhibitors, primary screen, biochemical, PK/LDH-coupled NADH absorbance | mevalonate kinase [Streptococcus pneumoniae D39] | purified MK, PK/LDH-coupled NADH absorbance 340 nm | inhibition, % at 10 µM | actives 0.48% (n = 65,000) | AID 555, 2006;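 active means ranked among the strongest by inhibition in the single 10 µM screen, a fixed top-ranked set picked for dose follow-up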
Abs 340nm: compound light absorbance at 340 nm, profiling panel, artefact control, biochemical, MLSMR library, data from PS, PMK, MK assays; 65,000 tested, under 10 active; fold change at 10 µM; compound absorbance at 340 nm, fold over control;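 active means at 10 µM dose, initial 340 nm absorbance at least 2 fold that of control wells; inactive means change under 2 fold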;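 further: initial absorbance extrapolated from kinetic A340 decline of NADH oxidation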
Spn PMK inh: S. pneumoniae PMK inhibitors, primary screen, biochemical, mevalonate pathway, pilot trial included; purified PMK, PK/LDH-coupled NADH absorbance 340 nm; phosphomevalonate kinase (Streptococcus pneumoniae D39); inhibition, % at 10 µM; actives 0.49% (n = 65,000);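 active means top-ranked compounds by inhibition in the single 10 µM screen, taking a fixed number of the strongest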
Fluor 339 460: intrinsic fluorescence of library compounds, ex339/em460 – biochemical, MLSMR library, data from DPM-DC assay, artefact control, profiling panel; compound autofluorescence, ex339/em460 nm, NADH buffer; active compounds read high; 1 = no-compound wells, NADH background; actives 5.5% (n = 65,000); AID 709, 2007; fluorescence fold increase at 10 µM;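 active means at 10 µM, mean starting fluorescence two-fold or more over control wells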;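 further: signal is the first read of a kinetic run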
NADH enzymes: inhibitors of PK/LDH coupling enzymes, profiling panel, artefact control, biochemical, MLSMR library | IC50, µM (highest dose often 10 µM) | coupled PK/LDH NADH assays, four targets | actives 0.02% (n = 65,000);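 active means single-dose screening hits from any of four coupled enzyme assays that gave an IC50 when retested across doses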;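 further: the DPM-DC format reads NADH fluorescence rather than 340 nm absorbance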
Numbers stand for hits.

`COc1ccc(-c2nc3oc4cc(OC)ccc4c(=O)c3c(=O)n2Cc2ccco2)cc1` gave Spn MK inh inactive, Abs 340nm inactive, Spn PMK inh inactive, Fluor 339 460 3.9 and NADH enzymes inactive.
`O=C(NCc1ccccc1)NC1(C(=O)N2CCOCC2)CCCCC1` gave Spn DPM-DC inh inactive, Spn MK inh inactive, Abs 340nm inactive, Spn PMK inh inactive, Fluor 339 460 inactive and NADH enzymes inactive.
`O=S(=O)(Nc1ccc(C(F)(F)F)cc1)c1cnc[nH]1` gave Spn DPM-DC inh active, Spn MK inh inactive, Abs 340nm inactive, Spn PMK inh inactive, Fluor 339 460 inactive and NADH enzymes inactive.
For CCCCOCCCn1c(-c2ccco2)nc2nc3ccccc3nc21 the results were Spn MK inh inactive, Abs 340nm inactive, Spn PMK inh inactive, Fluor 339 460 3.95 and NADH enzymes inactive.
For CCOC(=O)c1sc2nc(CC(=O)OC)nc(NCc3ccco3)c2c1C the results were Spn DPM-DC inh inactive, Spn MK inh inactive, Abs 340nm inactive, Spn PMK inh inactive, Fluor 339 460 inactive and NADH enzymes inactive.
For COC(=O)c1ccc(=O)n(Cc2ccc3c(c2)OCO3)c1 the results were Spn DPM-DC inh inactive, Spn MK inh inactive, Abs 340nm inactive, Spn PMK inh inactive, Fluor 339 460 inactive and NADH enzymes inactive.
Screening COc1ccc(S(=O)(=O)N2CCN(CC(=O)Nc3ccc(C)c(F)c3)CC2)cc1 returned Spn DPM-DC inh inactive, Spn MK inh inactive, Abs 340nm inactive, Spn PMK inh inactive, Fluor 339 460 inactive and NADH enzymes inactive.
`O=C(COC(=O)c1cc(S(=O)(=O)N2CCOCC2)ccc1Cl)Nc1ccc2c(c1)OCO2` gave Spn DPM-DC inh inactive, Spn MK inh inactive, Abs 340nm inactive, Spn PMK inh inactive, Fluor 339 460 inactive and NADH enzymes inactive.
O=C(NCc1ccc2c(c1)OCO2)c1nnc(Cc2ccc(Cl)cc2)o1 was read as Spn DPM-DC inh inactive, Spn MK inh inactive, Abs 340nm inactive, Spn PMK inh inactive, Fluor 339 460 inactive and NADH enzymes inactive.
COc1ccc2cc3cc(C(=O)Nc4ccc5c(c4)OCO5)oc3nc2c1 was read as Spn DPM-DC inh inactive, Spn MK inh inactive, Abs 340nm inactive, Spn PMK inh inactive, Fluor 339 460 inactive and NADH enzymes inactive.
`Cc1sc2ncnc(N[C@@H](CCC(=O)O)C(=O)O)c2c1C` gave Spn DPM-DC inh inactive, Spn MK inh inactive, Abs 340nm inactive, Spn PMK inh inactive, Fluor 339 460 inactive and NADH enzymes inactive.
COc1cccc2cc3c(=O)n(-c4ccccc4)nc-3oc12 was read as Spn DPM-DC inh active, Spn MK inh inactive, Abs 340nm inactive, Spn PMK inh inactive, Fluor 339 460 inactive and NADH enzymes inactive.
CCn1c(=N)c(C(N)=O)cc2c(=O)n3cccc(C)c3nc21 was read as Spn MK inh inactive, Abs 340nm inactive, Spn PMK inh inactive, Fluor 339 460 inactive and NADH enzymes inactive.
`CCN(CC)CCOC(=O)c1c(C)n(C)c2ccc(OC)cc12` gave Spn DPM-DC inh inactive, Spn MK inh inactive, Abs 340nm inactive, Spn PMK inh inactive, Fluor 339 460 inactive and NADH enzymes inactive.
O=C(Cc1ccc(Cl)cc1)Nc1ccc2oc(-c3ccncc3)nc2c1 was read as Spn MK inh inactive, Abs 340nm inactive, Spn PMK inh inactive, Fluor 339 460 3.62 and NADH enzymes inactive.
Screening O=C(Nc1ccc(-c2noc(COc3ccccc3Cl)n2)cc1)c1ccco1 returned Spn DPM-DC inh inactive, Spn MK inh inactive, Abs 340nm inactive, Spn PMK inh 32.0, Fluor 339 460 inactive and NADH enzymes inactive.
Cc1cc(=O)oc2cc(OC(C)C(=O)N3CCCc4ccccc43)ccc12 (stereo not given) was read as Spn DPM-DC inh inactive, Spn MK inh inactive, Abs 340nm inactive, Spn PMK inh inactive, Fluor 339 460 inactive and NADH enzymes inactive.
Screening COC(=O)c1cc(-c2ccccc2)sc1NC(=O)c1cc(C)on1 returned Spn MK inh inactive, Abs 340nm inactive, Spn PMK inh inactive, Fluor 339 460 2.5 and NADH enzymes inactive.
Screening CCCn1c(CNc2ccc(Br)cc2)nc2ccccc21 returned Spn DPM-DC inh inactive, Spn MK inh inactive, Abs 340nm inactive, Spn PMK inh inactive, Fluor 339 460 inactive and NADH enzymes inactive.
`CN(C(=O)c1cccnc1)c1nnc(-c2ccccn2)s1` gave Spn DPM-DC inh inactive, Spn MK inh inactive, Abs 340nm inactive, Spn PMK inh inactive, Fluor 339 460 2.18 and NADH enzymes inactive.
Screening COc1cc(C2Nc3cccc4cccc(c34)N2)ccc1OC(C)=O returned Spn DPM-DC inh inactive, Spn MK inh inactive, Abs 340nm inactive, Spn PMK inh inactive, Fluor 339 460 inactive and NADH enzymes inactive.
`O=C(C1CCCN(Cc2cccnc2)C1)N1CCCCC1` (stereo not given) gave Spn DPM-DC inh inactive, Spn MK inh 45, Abs 340nm inactive, Spn PMK inh inactive, Fluor 339 460 inactive and NADH enzymes inactive.
Screening CS(=O)(=O)Nc1ccccc1C(=O)NCc1ccco1 returned Spn MK inh inactive, Abs 340nm inactive, Spn PMK inh inactive, Fluor 339 460 3.87 and NADH enzymes inactive.
COc1cc2c(cc1OC)-c1cc(OCc3cccnc3)nc(=O)n1CC2 was read as Spn MK inh inactive, Abs 340nm inactive, Spn PMK inh inactive, Fluor 339 460 2.9 and NADH enzymes inactive.
CCCCn1c(NC(C)CC)nc2c1c(=O)[nH]c(=O)n2C (stereo not given) was read as Spn DPM-DC inh inactive, Spn MK inh inactive, Abs 340nm inactive, Spn PMK inh inactive, Fluor 339 460 inactive and NADH enzymes inactive.
`CC1CCOC2(O1)C(=O)N(CN1CCN(c3ccccc3F)CC1)c1ccccc12` (stereo not given) gave Spn DPM-DC inh inactive, Spn MK inh inactive, Abs 340nm inactive, Spn PMK inh inactive, Fluor 339 460 inactive and NADH enzymes inactive.
For O=S(=O)(Cc1ccc(Cl)cc1)N1CCCC1 the results were Spn DPM-DC inh inactive, Spn MK inh inactive, Abs 340nm inactive, Spn PMK inh inactive, Fluor 339 460 inactive and NADH enzymes inactive.
For COc1cccc(-c2cc(C(=O)Nc3cc(C)n(Cc4ccc(Cl)cc4)n3)no2)c1 the results were Spn DPM-DC inh inactive, Spn MK inh inactive, Abs 340nm inactive, Spn PMK inh inactive, Fluor 339 460 inactive and NADH enzymes inactive.

High-throughput results (PubChem BioAssay)
